Calls of active or inactive are those of the source.
Legend:
[1] = system: PRMT1 (protein arginine N-methyltransferase 1); assay: PRMT1 binders on small-molecule microarrays, primary screen, biochemical, small-molecule microarray, 635 nm fluorescence (AID 1088); conditions: small-molecule microarray binding, higher = more signal;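 also: binding of Prmt1 protein to compounds spotted on small-molecule microarray slides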
[2] = yeast growth modulation, basal conditions, primary screen, YJM789 clinical isolate, OD600, 24 h (AID 1089);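 also: growth of clinical yeast isolate S. cerevisiae YJM 789 seeded 1000 cells per well; test concentration not given here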; conditions: S. cerevisiae YJM789 growth, higher = more signal, called active from +8 up or from −8 down
[3] = fission yeast growth modulation, primary screen, strain 972, OD600, 24 h, no modulator (AID 1090);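 also: basal condition with compound alone and no growth modifier present; test concentration not given here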; conditions: S. pombe 972 growth, higher = more signal, called active from +8 up or from −8 down
[4] = S. cerevisiae growth modulation with rapamycin, primary screen, strain BY4716, OD600, 96 h (AID 1091); conditions: higher = more signal, called active from +8 up or from −8 down; also: test concentration not given here
[5] = target: Torsin-1A-interacting protein 2 (Homo sapiens) (UniProt Q8NFQ8); assay: LULL1 binders on small-molecule microarray, primary screen, cell lysate, human LULL1 lysate, 635/667 nm fluorescence (AID 1092); conditions: hLULL1 lysate binding, 635 nm fluorescence, higher = more signal;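 also: probe is lysate of COS7 cells overexpressing human LULL1; score merges per-feature 667 nm fluorescence with signal-to-noise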
Chain of Torsin-1A-interacting protein 2 (Homo sapiens) (Q8NFQ8 whole entry, looked up): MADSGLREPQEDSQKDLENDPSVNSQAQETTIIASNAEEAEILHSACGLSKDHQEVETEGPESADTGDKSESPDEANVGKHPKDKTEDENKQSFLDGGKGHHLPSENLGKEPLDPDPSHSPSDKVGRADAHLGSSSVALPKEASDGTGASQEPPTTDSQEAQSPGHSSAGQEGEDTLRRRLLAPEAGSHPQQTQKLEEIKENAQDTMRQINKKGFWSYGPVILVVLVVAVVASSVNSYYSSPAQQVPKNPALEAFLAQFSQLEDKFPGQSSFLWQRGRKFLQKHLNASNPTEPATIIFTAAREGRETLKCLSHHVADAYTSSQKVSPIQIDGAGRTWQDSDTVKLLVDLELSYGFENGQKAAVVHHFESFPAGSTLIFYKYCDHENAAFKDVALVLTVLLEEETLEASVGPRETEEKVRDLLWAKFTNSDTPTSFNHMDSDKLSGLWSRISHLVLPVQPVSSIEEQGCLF

[6] = E. coli growth modulation, two-sided OD650, primary screen, E. coli filamentation project, strain DRC41, 24 h (AID 1093); conditions: OD650, 24 h, higher = more signal, called active from +8 up or from −8 down;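 also: MC1000 strain lacking acrAB efflux and sulA so SOS filamentation is blocked; test concentration not given here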
[7] = small-molecule microarray binders of probe aLefty2, primary screen, biochemical, biotinylated probe, 635/667 nm fluorescence (AID 1094); conditions: higher = more signal;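 also: score merges spot fluorescence near 667 nm with spot signal-to-noise ratio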
[8] = system: Noggin (protein binding on small-molecule microarray); assay: Noggin binders on small-molecule microarray, primary screen, biochemical, 635/667 nm fluorescence (AID 1095); conditions: 635 nm fluorescence, higher = more signal;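 also: score merges 667 nm feature fluorescence with signal to noise over triplicate slides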
[9] = target: Neurogenic locus notch homolog protein 3 (Homo sapiens) (UniProt Q9UM47); assay: NOTCH3 binders on small-molecule microarray, primary screen, biochemical, 635/667 nm fluorescence (AID 1096); conditions: NOTCH3 binding, 635 nm fluorescence, higher = more signal
Chain of Neurogenic locus notch homolog protein 3 (Homo sapiens) (Q9UM47 whole entry, looked up): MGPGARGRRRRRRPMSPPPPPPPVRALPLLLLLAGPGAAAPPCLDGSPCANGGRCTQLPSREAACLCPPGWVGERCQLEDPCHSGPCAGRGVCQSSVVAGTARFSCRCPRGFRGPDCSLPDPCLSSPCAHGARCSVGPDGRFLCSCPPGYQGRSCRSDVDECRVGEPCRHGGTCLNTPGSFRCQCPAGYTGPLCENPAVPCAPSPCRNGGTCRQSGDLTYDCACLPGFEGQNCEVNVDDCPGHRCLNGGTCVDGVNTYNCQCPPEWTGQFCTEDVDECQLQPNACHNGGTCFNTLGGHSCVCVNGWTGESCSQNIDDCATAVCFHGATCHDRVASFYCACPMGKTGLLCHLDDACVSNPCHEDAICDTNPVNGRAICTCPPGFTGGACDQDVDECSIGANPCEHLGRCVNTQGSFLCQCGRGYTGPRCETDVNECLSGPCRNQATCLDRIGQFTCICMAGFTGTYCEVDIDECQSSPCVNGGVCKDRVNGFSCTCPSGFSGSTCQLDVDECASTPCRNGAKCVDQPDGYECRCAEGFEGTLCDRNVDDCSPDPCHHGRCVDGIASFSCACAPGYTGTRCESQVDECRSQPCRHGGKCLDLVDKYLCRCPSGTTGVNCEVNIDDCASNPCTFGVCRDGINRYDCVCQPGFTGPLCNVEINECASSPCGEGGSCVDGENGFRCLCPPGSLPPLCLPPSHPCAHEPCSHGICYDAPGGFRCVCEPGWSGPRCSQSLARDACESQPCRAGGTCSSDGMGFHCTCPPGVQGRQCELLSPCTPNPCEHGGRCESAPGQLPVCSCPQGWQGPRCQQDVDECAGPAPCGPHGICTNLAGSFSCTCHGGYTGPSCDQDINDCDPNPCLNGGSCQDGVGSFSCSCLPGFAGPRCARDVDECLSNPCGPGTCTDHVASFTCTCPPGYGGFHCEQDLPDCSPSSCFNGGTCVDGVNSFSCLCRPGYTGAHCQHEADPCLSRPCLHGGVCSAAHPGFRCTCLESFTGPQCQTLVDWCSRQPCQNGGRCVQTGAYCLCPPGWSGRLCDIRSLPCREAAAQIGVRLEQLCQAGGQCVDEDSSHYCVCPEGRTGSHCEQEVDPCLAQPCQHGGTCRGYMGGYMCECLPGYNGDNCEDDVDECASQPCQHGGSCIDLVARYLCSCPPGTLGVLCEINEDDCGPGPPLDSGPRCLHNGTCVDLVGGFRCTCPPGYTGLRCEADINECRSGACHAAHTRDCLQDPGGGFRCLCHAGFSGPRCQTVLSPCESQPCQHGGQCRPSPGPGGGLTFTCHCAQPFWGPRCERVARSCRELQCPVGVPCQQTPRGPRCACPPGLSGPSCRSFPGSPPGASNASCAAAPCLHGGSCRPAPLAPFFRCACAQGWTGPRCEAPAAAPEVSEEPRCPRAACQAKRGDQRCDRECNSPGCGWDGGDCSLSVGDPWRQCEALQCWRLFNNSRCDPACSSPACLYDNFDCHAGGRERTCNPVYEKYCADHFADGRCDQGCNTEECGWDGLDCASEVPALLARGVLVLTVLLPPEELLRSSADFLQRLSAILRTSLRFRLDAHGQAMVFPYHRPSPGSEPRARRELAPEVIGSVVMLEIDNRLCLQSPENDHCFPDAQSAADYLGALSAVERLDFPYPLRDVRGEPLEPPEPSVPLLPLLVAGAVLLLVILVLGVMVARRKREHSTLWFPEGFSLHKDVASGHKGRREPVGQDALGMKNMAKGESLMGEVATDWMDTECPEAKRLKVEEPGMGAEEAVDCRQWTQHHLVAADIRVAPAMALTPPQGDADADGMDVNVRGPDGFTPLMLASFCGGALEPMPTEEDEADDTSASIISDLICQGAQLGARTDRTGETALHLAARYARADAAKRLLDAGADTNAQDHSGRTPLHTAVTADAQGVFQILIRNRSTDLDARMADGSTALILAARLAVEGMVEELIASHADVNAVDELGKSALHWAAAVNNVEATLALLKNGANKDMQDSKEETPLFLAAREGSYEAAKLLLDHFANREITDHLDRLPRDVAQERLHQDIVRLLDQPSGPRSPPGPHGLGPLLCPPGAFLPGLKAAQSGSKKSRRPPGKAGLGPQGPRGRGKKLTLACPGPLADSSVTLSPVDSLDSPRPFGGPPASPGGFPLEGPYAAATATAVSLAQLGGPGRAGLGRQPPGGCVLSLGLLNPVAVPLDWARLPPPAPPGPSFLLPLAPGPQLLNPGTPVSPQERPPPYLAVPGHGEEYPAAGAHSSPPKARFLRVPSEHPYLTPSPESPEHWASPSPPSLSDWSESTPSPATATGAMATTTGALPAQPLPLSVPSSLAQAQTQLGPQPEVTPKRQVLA

[10] = small-molecule microarray binders of probe aEGFR, primary screen, biochemical, biotinylated probe, 635/667 nm fluorescence (AID 1097); conditions: higher = more signal;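 also: probe is a biotinylated anti-EGFR antibody binding compounds printed on slides; score combines fluorescence near 667 nm and signal to noise of each spot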
[11] = system: Plasmodium falciparum Sir2 (PF13_0152, Sir2A); assay: pfSir2 binders on small-molecule microarrays, primary screen, biochemical, small-molecule microarray, 635 nm fluorescence (AID 1098); conditions: small-molecule microarray binding, fluorescence 635 nm; higher = more signal;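 also: score merges spot fluorescence intensity with its signal-to-noise ratio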
[12] = small-molecule microarray binders of probe aDKK1, primary screen, biochemical, biotinylated probe, 635/667 nm fluorescence (AID 1099); conditions: higher = more signal;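 also: score merges 667nm spot fluorescence with signal to noise across triplicate slides; reference of the scale not given here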
[13] = small-molecule microarray binders of probe aCHRDL2, primary screen, biochemical, biotinylated probe, 635/667 nm fluorescence (AID 1100); conditions: higher = more signal
[14] = splicing luciferase reporter signal modulators, primary screen, spliceosome inhibition project, cell-based, HEK293, splice +/- reporter (AID 1101); conditions: luminescence, 24 h, higher = more signal, called active from +8 up or from −8 down;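 also: HEK293 cells carrying a splicing-competent luciferase reporter gene; test concentration not given here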
[15] = target: Fibroblast growth factor 10 (Homo sapiens) (UniProt O15520); assay: FGF10 binders on small-molecule microarrays, primary screen, biochemical, small-molecule microarray, 635 nm fluorescence (AID 1102); conditions: FGF10 binding, fluorescence 635 nm, higher = more signal
Chain of Fibroblast growth factor 10 (Homo sapiens) (O15520 whole entry, looked up): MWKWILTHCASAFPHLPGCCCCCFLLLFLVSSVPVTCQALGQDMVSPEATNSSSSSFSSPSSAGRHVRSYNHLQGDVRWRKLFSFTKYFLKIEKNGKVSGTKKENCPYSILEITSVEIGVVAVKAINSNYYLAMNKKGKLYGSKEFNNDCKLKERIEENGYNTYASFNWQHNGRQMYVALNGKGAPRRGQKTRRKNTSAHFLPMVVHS

[16] = system: glycogen synthase kinase-3 (GSK3A per assay name; protocol says GSK3B); assay: GSK3 binders on small-molecule microarrays, primary screen, biochemical, small-molecule microarray, 635 nm fluorescence, GSK3A (AID 1103); conditions: small-molecule microarray binding, fluorescence 635 nm; higher = more signal; also: the record names both GSK3A and GSK3B
[17] = target: Epidermal growth factor receptor (Homo sapiens) (UniProt P00533); assay: EGFR binders on small-molecule microarrays, primary screen, biochemical, small-molecule microarray, 635 nm fluorescence (AID 1104); conditions: EGFR binding, higher = more signal;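 also: score merges 667 nm emission intensity with spot signal to noise over triplicate slides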
Chain of Epidermal growth factor receptor (Homo sapiens) (P00533 whole entry, looked up): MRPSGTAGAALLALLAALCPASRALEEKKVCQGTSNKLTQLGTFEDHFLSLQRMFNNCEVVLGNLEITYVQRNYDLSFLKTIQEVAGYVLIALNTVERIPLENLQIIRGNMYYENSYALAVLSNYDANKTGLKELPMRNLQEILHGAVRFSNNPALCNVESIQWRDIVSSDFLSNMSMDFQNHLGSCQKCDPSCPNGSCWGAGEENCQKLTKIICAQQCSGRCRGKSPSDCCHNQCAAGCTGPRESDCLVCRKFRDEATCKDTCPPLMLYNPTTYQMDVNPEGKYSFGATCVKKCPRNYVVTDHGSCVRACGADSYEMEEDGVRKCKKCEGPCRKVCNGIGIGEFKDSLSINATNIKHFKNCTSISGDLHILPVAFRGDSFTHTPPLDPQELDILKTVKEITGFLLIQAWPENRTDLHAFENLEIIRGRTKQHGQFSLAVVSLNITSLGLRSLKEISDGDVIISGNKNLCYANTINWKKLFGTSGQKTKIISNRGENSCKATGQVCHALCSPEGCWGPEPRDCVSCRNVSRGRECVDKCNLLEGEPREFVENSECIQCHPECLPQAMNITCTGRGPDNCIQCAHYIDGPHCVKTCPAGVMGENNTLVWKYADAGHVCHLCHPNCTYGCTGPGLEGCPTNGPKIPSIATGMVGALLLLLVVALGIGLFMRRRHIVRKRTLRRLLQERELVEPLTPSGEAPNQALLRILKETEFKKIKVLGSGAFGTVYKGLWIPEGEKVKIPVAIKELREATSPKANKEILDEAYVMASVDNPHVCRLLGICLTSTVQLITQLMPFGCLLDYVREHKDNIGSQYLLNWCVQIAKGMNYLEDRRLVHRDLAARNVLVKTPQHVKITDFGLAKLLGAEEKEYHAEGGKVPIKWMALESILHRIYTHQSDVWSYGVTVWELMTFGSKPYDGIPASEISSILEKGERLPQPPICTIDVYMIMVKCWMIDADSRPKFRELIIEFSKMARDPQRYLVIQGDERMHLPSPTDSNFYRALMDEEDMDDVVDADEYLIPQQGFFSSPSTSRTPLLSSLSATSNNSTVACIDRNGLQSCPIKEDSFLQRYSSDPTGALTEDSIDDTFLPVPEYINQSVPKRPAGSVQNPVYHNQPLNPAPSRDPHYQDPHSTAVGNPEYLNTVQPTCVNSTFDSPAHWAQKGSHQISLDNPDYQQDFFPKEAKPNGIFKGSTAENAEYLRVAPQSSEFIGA

[18] = target: Follistatin-related protein 3 (Homo sapiens) (UniProt O95633); assay: FSTL3 binders on small-molecule microarrays, primary screen, biochemical, small-molecule microarray, 635 nm fluorescence (AID 1105); conditions: FSTL3 binding, higher = more signal;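 also: score merges emission near 667 nm and signal to noise per printed spot across three slides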
Chain of Follistatin-related protein 3 (Homo sapiens) (O95633 whole entry, looked up): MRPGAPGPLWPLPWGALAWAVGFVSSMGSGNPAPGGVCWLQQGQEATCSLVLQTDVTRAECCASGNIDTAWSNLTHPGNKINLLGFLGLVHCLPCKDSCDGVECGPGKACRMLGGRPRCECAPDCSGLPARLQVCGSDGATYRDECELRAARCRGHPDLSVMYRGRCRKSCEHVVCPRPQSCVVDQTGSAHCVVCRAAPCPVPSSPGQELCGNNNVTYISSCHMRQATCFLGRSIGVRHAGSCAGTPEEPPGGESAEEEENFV

[19] = target: Dickkopf-related protein 1 (Homo sapiens) (UniProt O94907); assay: DKK1 binders on small-molecule microarrays, primary screen, biochemical, small-molecule microarray, 635 nm fluorescence scan (AID 1106); conditions: DKK1 binding, higher = more signal;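 also: score merges emission near 667 nm with signal to noise over three replicate slides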
Chain of Dickkopf-related protein 1 (Homo sapiens) (O94907 whole entry, looked up): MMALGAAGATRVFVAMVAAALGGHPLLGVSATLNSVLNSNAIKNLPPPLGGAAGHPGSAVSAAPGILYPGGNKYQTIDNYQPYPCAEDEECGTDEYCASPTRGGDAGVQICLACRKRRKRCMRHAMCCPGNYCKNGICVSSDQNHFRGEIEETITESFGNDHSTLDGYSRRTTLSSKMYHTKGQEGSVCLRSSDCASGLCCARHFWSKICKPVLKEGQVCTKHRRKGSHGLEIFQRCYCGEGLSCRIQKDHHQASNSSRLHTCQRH

[20] = system: Inhibin beta A chain (activin A); assay: INHBA (activin A) binders on microarrays, primary screen, biochemical, small-molecule microarray, 635 nm fluorescence scan (AID 1107); conditions: small-molecule microarray binding, higher = more signal;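 also: mouse activin A protein probed at 4.33 µg/mL on printed slides; score merges bound-protein fluorescence near 667 nm with spot signal-to-noise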

CCOc1cc(C(O)C2C=CC3C(=O)N(c4ccccc4)C(=O)C3N2Nc2ccc([N+](=O)[O-])cc2)ccc1O (stereo not given)
composite z-score [1]: 1.07
z-score [2]: -0.441 (inactive)
z-score [3]: 0.442 (inactive)
z-score [4]: -0.364 (inactive)
composite z-score [5]: 3.37
z-score [6]: -0.961 (inactive)
composite z-score [7]: -0.0534
composite z-score [8]: 0.0883
composite z-score [9]: 0.782
composite z-score [10]: -0.067
composite z-score [11]: 1.33
composite z-score [12]: -0.0703
composite z-score [13]: -0.129
z-score [14]: -0.214 (inactive)
composite z-score [15]: 0.575
composite z-score [16]: 0.757
composite z-score [17]: 0.317
composite z-score [18]: 0.429
composite z-score [19]: 0.0577
composite z-score [20]: 0.199

O=C1O[C@H](c2ccccc2)[C@H](c2ccccc2)N2[C@H]1[C@@H](C(=O)N1CCN(c3ncccn3)CC1)[C@]1(C(=O)Nc3ccccc31)[C@H]2c1ccc(OCCO)cc1
composite z-score [1]: 1.56
z-score [2]: 2.72 (inactive)
z-score [3]: 0.573 (inactive)
z-score [4]: 4.75 (inactive)
composite z-score [5]: 2.35
z-score [6]: 2.9 (inactive)
composite z-score [7]: -0.037
composite z-score [8]: 1.88
composite z-score [9]: 1.1
composite z-score [10]: -0.0763
composite z-score [11]: 0.348
composite z-score [12]: -0.0864
composite z-score [13]: 0.174
z-score [14]: -1.15 (inactive)
composite z-score [15]: 1.29
composite z-score [16]: 1.22
composite z-score [17]: 0.665
composite z-score [18]: 1.32
composite z-score [19]: 0.632
composite z-score [20]: 0.395

[N-]=[N+]=Nc1ccccc1[C@H]1OC(c2ccc(OCCCO)cc2)=N[C@@]1(CCS(=O)(=O)c1ccccc1)C(=O)O
composite z-score [1]: 0.164
z-score [2]: -0.775 (inactive)
z-score [3]: -3.52 (inactive)
z-score [4]: -0.0047 (inactive)
composite z-score [5]: 3.2
z-score [6]: 1.46 (inactive)
composite z-score [7]: 0.308
composite z-score [8]: -0.688
composite z-score [9]: -0.0883
composite z-score [10]: -0.179
composite z-score [11]: 1.31
composite z-score [12]: 0.503
composite z-score [13]: 1.14
z-score [14]: -0.433 (inactive)
composite z-score [15]: 0.104
composite z-score [16]: -0.359
composite z-score [17]: -0.18
composite z-score [18]: -0.116
composite z-score [19]: -0.601
composite z-score [20]: 1.25

O=C1N(CCS(=O)(=O)c2ccccc2)Cc2ccccc2C[C@]12N=C(c1ccc(OCCCO)cc1)O[C@@H]2c1ccccc1
composite z-score [1]: 1.54
z-score [2]: -0.452 (inactive)
z-score [3]: 1.2 (inactive)
z-score [4]: 4.94 (inactive)
composite z-score [5]: 3.45
z-score [6]: 0.175 (inactive)
composite z-score [7]: 0.366
composite z-score [8]: 1.2
composite z-score [9]: 1.05
composite z-score [10]: 0.177
composite z-score [11]: 1.24
composite z-score [12]: 0.467
composite z-score [13]: 0.655
z-score [14]: -1.46 (inactive)
composite z-score [15]: 1.4
composite z-score [16]: 1.3
composite z-score [17]: 0.477
composite z-score [18]: 1.18
composite z-score [19]: 0.784
composite z-score [20]: 1.4

COC(=O)c1ccc(C(O)C2C=CC3C(=O)N(C)C(=O)C3N2NC(=O)OC(C)(C)C)o1 (stereo not given)
composite z-score [1]: 1.36
z-score [2]: -0.0904 (inactive)
z-score [3]: 0.771 (inactive)
z-score [4]: 0.122 (inactive)
composite z-score [5]: 3.01
z-score [6]: -1.09 (inactive)
composite z-score [7]: 0.177
composite z-score [8]: 0.356
composite z-score [9]: 0.526
composite z-score [10]: 0.0419
composite z-score [11]: 0.66
composite z-score [12]: 0.49
composite z-score [13]: 0.266
z-score [14]: 1.26 (inactive)
composite z-score [15]: 0.558
composite z-score [16]: 0.483
composite z-score [17]: 0.557
composite z-score [18]: 0.622
composite z-score [19]: -0.0526
composite z-score [20]: 0.399

C=CCC(OC(C)=O)[C@@H]1[C@@H](N(Cc2ccc(-c3cccc(C(F)(F)F)c3)o2)C(=O)c2ccc(C)cc2)c2cc(OCCCO)ccc2N1C(=O)c1ccc(-c2ccccc2)cc1 (stereo not given in full)
composite z-score [1]: 0.0003
z-score [2]: 0.0652 (inactive)
z-score [3]: -1.07 (inactive)
z-score [4]: 0.271 (inactive)
composite z-score [5]: 0.476
z-score [6]: 1.03 (inactive)
composite z-score [7]: -0.194
composite z-score [8]: 0.507
composite z-score [9]: 0.46
composite z-score [10]: -0.139
composite z-score [11]: 0.44
composite z-score [12]: -0.0544
composite z-score [13]: 0.0823
z-score [14]: -0.714 (inactive)
composite z-score [15]: 0.0825
composite z-score [16]: -1
composite z-score [17]: -0.0697
composite z-score [18]: 0.473
composite z-score [19]: -0.0581
composite z-score [20]: 1.23

C=CCC(OC(C)=O)[C@@H]1[C@@H](N(Cc2cccc3ccccc23)C(=O)c2ccc(C)cc2)c2cc(OCCCO)ccc2N1C(=O)Cc1ccc(OC)cc1 (stereo not given in full)
composite z-score [1]: 0.479
z-score [2]: -3.36 (inactive)
z-score [3]: 0.365 (inactive)
z-score [4]: -1.4 (inactive)
composite z-score [5]: -0.204
z-score [6]: 0.761 (inactive)
composite z-score [7]: -0.128
composite z-score [8]: 0.146
composite z-score [9]: -0.139
composite z-score [10]: -0.0828
composite z-score [11]: 0.102
composite z-score [12]: -0.413
composite z-score [13]: -0.281
z-score [14]: -1.53 (inactive)
composite z-score [15]: -0.104
composite z-score [16]: 0.0349
composite z-score [17]: 0.254
composite z-score [18]: 0.492
composite z-score [19]: 0.576
composite z-score [20]: 1.05

CC(c1ccccc1)C(O)C1C=CC2C(=O)NC(=O)C2N1Nc1ccccn1 (stereo not given)
composite z-score [1]: 1.43
z-score [2]: 0.978 (inactive)
z-score [3]: 0.704 (inactive)
z-score [4]: 1.17 (inactive)
composite z-score [5]: 1.52
z-score [6]: -0.88 (inactive)
composite z-score [7]: 0.136
composite z-score [8]: 0.361
composite z-score [9]: 1.12
composite z-score [10]: -0.0159
composite z-score [11]: 0.459
composite z-score [12]: 0.0178
composite z-score [13]: 0.585
z-score [14]: 1.63 (inactive)
composite z-score [15]: 0.831
composite z-score [16]: 0.767
composite z-score [17]: 0.532
composite z-score [18]: 1.01
composite z-score [19]: 0.481
composite z-score [20]: 1.41

CC1=C2[C@@H](CCc3ccccc3)OB(O)C[C@@H]2n2c(=O)n(-c3ccccc3)c(=O)n2C1
composite z-score [1]: 1.02
z-score [2]: -0.237 (inactive)
z-score [3]: -1.51 (inactive)
z-score [4]: -0.535 (inactive)
composite z-score [5]: 0.902
z-score [6]: -0.296 (inactive)
composite z-score [7]: -0.179
composite z-score [8]: 0.416
composite z-score [9]: 0.666
composite z-score [10]: -0.111
composite z-score [11]: 0.897
composite z-score [12]: -0.0992
composite z-score [13]: -0.339
z-score [14]: 0.72 (inactive)
composite z-score [15]: 0.355
composite z-score [16]: 0.255
composite z-score [17]: 0.249
composite z-score [18]: 0.894
composite z-score [19]: 0.565
composite z-score [20]: 0.421

O=C1O[C@H](c2ccccc2)[C@H](c2ccccc2)N2[C@H]1[C@@H](C(=O)NC[C@H](O)c1ccccc1)[C@]1(C(=O)Nc3ccc(C#CCCO)cc31)[C@H]2c1ccc(O)cc1
composite z-score [1]: -0.0718
z-score [2]: -0.383 (inactive)
z-score [3]: -0.0869 (inactive)
z-score [4]: 0.105 (inactive)
composite z-score [5]: -0.217
z-score [6]: 0.092 (inactive)
composite z-score [7]: 0.0249
composite z-score [8]: -0.984
composite z-score [9]: -0.415
composite z-score [10]: -0.194
composite z-score [11]: -0.229
composite z-score [12]: -0.145
composite z-score [13]: 0.0258
z-score [14]: -0.551 (inactive)
composite z-score [15]: -0.716
composite z-score [16]: -1.28
composite z-score [17]: -0.286
composite z-score [18]: -1.17
composite z-score [19]: -0.523
composite z-score [20]: 0.644

From PubChem BioAssay
